Laboratory results as given in PubChem BioAssay (NCI).
The panel holds about 83,000 compounds, 20% with a hit somewhere; the sample as a whole holds those more often.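 Growth was measured after 48 h exposure to one concentration of compound in 96-well plates. Values under 10 count as active.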 Calls of active or inactive are those of the source.

These molecules were tested on SK-MEL-28 melanoma (assay: NCI-60 one-dose screen, 48 h (100 = growth as untreated, 0 = no growth, -100 = all killed)). Conditions: 10 µM unless noted.
Protocol: Growth inhibition of the SK-MEL-28 human tumor cell line is measured as a screen for anti-cancer activity. Cells are grown in 96 well plates and exposed to the test compound for 48 hours. Compounds are tested at a single concentration, which is 10^-5 M for most compounds. The reported endpoint is percent growth (GI% or GIPRCNT), where numbers from 0 - 100% represent growth inhibition, and numbers from -100% - 0 represent cell death. For example, a value of 40 represents 60% growth inhibition. A value of 0 means no net growth occurred over the course of the experiment. A value of -40 indicates 40% of cells at the beginning of the experiment died by the end of the experiment. A value of -100 means all cells are dead at the end of the experiment.
NCI-60 Human Tumor Cell Lines Screen was performed using the standard one-dose NCI protocol, which is described in more detail at https://dtp.cancer.gov/discovery_development/nci-60/default.htm.
Compounds with GIPRCNT values below 10 were considered active. Activity score was based on GIPRCNT using the following formula: […]
Score is 0 for GIPRCNT values of 100 or above, 50 for GIPRCNT values of 0, and 100 for GIPRCNT values of -100.
With `CC(NC(=O)Oc1cccc2ccccc12)c1ccccc1` (stereo not given) the growth was 110% (inactive). For `O=c1sc2ncnc3ncn1c32`, the growth was 99.6% (inactive). `C/C(=C\CCc1ccoc1)CC/C=C(\C)CCCNc1ccc(F)cc1` was tested, and the growth was 96.6% (inactive). For `Cc1ccc(/C=C/C(=O)c2ccc(F)cc2)s1`, the growth was 105% (inactive). With `O=[N+]([O-])c1ccc(N=Nc2c(Cl)cc(O)cc2Cl)cc1` the growth was 5.72% (active). For `CCCCCN1C(=O)CCC1=O`, the growth was 110% (inactive). In the case of `COc1ccc2ncccc2c1Cc1c(OC)ccc2ncccc12`, the growth is reported as 77.4% (inactive). For `COc1cnc2c(c1)C(=O)c1c-2n(CCCN2CCOCC2)c(=O)c2cc(F)ccc12`, the growth was 18.6% (inactive). With `CC(=O)OC1Oc2cc(C)c(C)cc2-c2oc(=O)c(-c3ccccc3)cc21` (stereo not given) the growth was 49% (inactive). For `COC(=O)[C@H](Cc1cnc[nH]1)NC(=O)[C@@H](NC(=O)Nc1cc(C(F)(F)F)cc(C(F)(F)F)c1)C(C)C`, the growth was -96.1% [100 µM] (active). With `O=C(Oc1cccc2ccccc12)c1ccccc1C(=O)c1ccccc1` the growth was 119% (inactive). `COCCOCCOCCOCCOc1ccc2c(c1)C(=O)c1nc3ncccc3c(=O)n1-2` was tested, and the growth was -75.3% (active). In the case of `COc1ccc(-c2ccc(O)c(C(=O)/C=C/c3cc(OC)c(OC)c(OC)c3)c2)cc1`, the growth is reported as 104% (inactive). `CCOC(=O)CNC(=O)C1(NC(=O)CNC(=O)OCc2ccccc2)CCCC1` was tested, and the growth was 107% (inactive). `O=C(COc1ccc(/C=C2\Oc3ccc4ccccc4c3C2=O)cc1)c1ccc([N+](=O)[O-])cc1` was tested, and the growth was 106% (inactive). With `O=C(Nc1nc2c(C(F)(F)F)cccc2s1)c1cc(Cl)ccc1O` the growth was 28.6% (inactive). `Nc1ccc(N=Nc2ccccc2)cc1[N+](=O)[O-]` was tested, and the growth was 119% (inactive). With `COc1ccc(C2=NN(C=O)C(c3cccc(Nc4ccnc5cc(Cl)ccc45)c3)C2)cc1` (stereo not given) the growth was 50.6% (inactive). For `Cc1ccc(NC(=O)c2sc3nc4c(cc3c2N)C(=O)CCC4)cc1`, the growth was 84.8% (inactive). For `CC1C(=O)NC2=Nc3ccccc3C(=O)NN21` (stereo not given), the growth was 120% (inactive). For `O=C(COc1cccc(/C=C2\Oc3ccc4ccccc4c3C2=O)c1)c1ccc(Cl)cc1`, the growth was 113% (inactive). With `O=C1Nc2ccc(Cl)cc2/C1=C/c1cccs1` the growth was 113% (inactive). In the case of `CCCCCCCCCCN1CCC(N2CCCCC2)CC1`, the growth is reported as -29.1% (active). With `Cc1cc(C)cc(S(=O)(=O)n2ccc(-c3ccc4c(c3)CCC(C)(C)O4)n2)c1` the growth was 102% (inactive). In the case of `Fc1ccccc1C1c2ccccc2-c2nccn21` (stereo not given), the growth is reported as 109% (inactive). In the case of `O=C(c1ccccc1)c1ccc(Oc2ccc([N+](=O)[O-])cc2[N+](=O)[O-])cc1`, the growth is reported as 101% (inactive). With `CC(C)C[C@H](NC(=O)/C=C/Cn1ccc2ccccc2c1=O)B(O)O` the growth was 50.8% (inactive). With `COc1cc(/C=C/C(=O)c2c(C)n([O-])c3ccc(Cl)cc3[n+]2=O)cc(OC)c1OC` the growth was 84% (inactive). In the case of `CC(=O)Nc1cc(C(c2ccccc2)c2ccccc2)cc(C(c2ccccc2)c2ccccc2)c1C`, the growth is reported as 56.8% (inactive). With `O=C(Oc1ccccc1)C(Br)C(Br)c1ccccc1` (stereo not given) the growth was 111% (inactive). For `COc1cc(C2CC(C3C(=O)N(C)C(=O)N(C)C3=O)=NN2C=O)cc(OC)c1OC` (stereo not given), the growth was 108% (inactive). With `O=C(Nc1ccccc1)P(=O)(O)c1ccccc1` the growth was 102% (inactive). `CCOC(=O)CCC(=O)O[C@H]1[C@H](O[C@@H]2[C@@H](C)[C@H](O[C@H]3C[C@@](C)(OC)[C@@H](O)[C@H](C)O3)[C@@H](C)C(=O)O[C@H](CC)[C@@](C)(O)[C@H](O)[C@@H](C)C(=O)[C@H](C)C[C@@]2(C)O)O[C@H](C)C[C@@H]1N(C)C` was tested, and the growth was 117% (inactive). In the case of `COc1ccc(NC(=O)c2ccc(-c3ccccc3)cc2)c(C(N)=O)c1`, the growth is reported as 108% (inactive). For `CCCCc1n(Cc2ccc3ccccc3c2)cc[n+]1Cc1ccc2ccccc2c1`, the growth was -55% (active). `COc1cnc2c(c1)C(=O)c1c-2n(CCCN2CCC(O)CC2)c(=O)c2cc(F)ccc12` was tested, and the growth was 13.2% (inactive). `COc1cccc(C2=NN(C(C)=O)C(c3cc(OC)c(OC)c(OC)c3)C2)c1` (stereo not given) was tested, and the growth was 40.9% (inactive). `COc1cc(/C=C/C(=O)CC(=O)/C=C/c2ccc(OC(=O)CCNC34CC5CC(CC(C5)C3)C4)c(OC)c2)ccc1OC(=O)CCNC12CC3CC(CC(C3)C1)C2` was tested, and the growth was 33.6% (inactive). For `O=c1c2ccccc2c2nccn2c2cc(Cl)ccc12`, the growth was 96.8% (inactive). For `Cc1ccc2nc(-c3ccc(N(C)C)c(Br)c3)cn2c1`, the growth was 93.3% (inactive).
